The results in this text go back to paper PMC7862700, “An all-to-all approach to the identification of sequence-specific readers for epigenetic DNA modifications on cytosine”.

Common to all, as to test: DAPPL (digital affinity profiling via proximity ligation, sequencing); 10 mM Tris-HCl pH 7.5, 50 mM NaCl, 1 mM DTT, 4% glycerol, room temperature, 30 min; GST-TFs on glutathione beads, 16-mer random dsDNA library, 0.1% formaldehyde crosslink after washing; high values mean tight binding
The target in assay [1] is T1, FEV (Homo sapiens, UniProt Q99581 1-238).
T1 sequence: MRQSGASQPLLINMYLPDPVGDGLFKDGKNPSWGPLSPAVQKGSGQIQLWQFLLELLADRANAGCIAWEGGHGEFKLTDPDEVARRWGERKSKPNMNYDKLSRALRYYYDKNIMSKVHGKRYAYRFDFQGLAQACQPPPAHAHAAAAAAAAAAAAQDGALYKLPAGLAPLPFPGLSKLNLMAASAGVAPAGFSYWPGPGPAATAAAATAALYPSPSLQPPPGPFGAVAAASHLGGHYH
The following applies: protein: recombinant; tags: N-terminal GST; dsDNA, one strand shown. The gist of the method:
(§1)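 In yeast, human transcription factors were expressed with a GST fusion, then pulled down on glutathione beads and given DNA barcodes. Pooled with a tag-only sample, they were exposed to 200 nmole of a 16-mer random double-stranded DNA library (Tris/NaCl/DTT/glycerol buffer, room temperature, 30 min), washed, crosslinked with 0.1% formaldehyde, proximity-ligated using BsaI/T4 ligase for 1 h at 37 °C, PCR-amplified and read on an Illumina NextSeq500. Each hexamer's frequency of reads for a factor, divided by the matching frequency for the tag-only sample, gives the binding signal.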

The target of assay [2] is ETV5 (Homo sapiens, UniProt P41161 1-510). The settings on record: protein: recombinant; tags: N-terminal GST; dsDNA, one strand shown. In short, it runs like this:
as §1

In assay [3] the target is HSF1 (Homo sapiens, UniProt Q00613 1-529). The following applies: protein: recombinant; tags: N-terminal GST; chain copies: 3; dsDNA, one strand shown. The gist of the method:
as §1

Assay [4] has as its target T2, SPIC (Homo sapiens, UniProt Q8N5J4 1-248).
T2 sequence: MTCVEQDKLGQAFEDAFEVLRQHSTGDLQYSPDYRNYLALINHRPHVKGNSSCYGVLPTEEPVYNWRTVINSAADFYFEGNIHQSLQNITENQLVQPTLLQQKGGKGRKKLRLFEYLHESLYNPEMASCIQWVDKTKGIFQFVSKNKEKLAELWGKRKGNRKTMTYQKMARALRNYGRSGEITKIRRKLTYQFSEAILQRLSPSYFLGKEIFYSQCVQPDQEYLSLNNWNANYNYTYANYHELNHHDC
The settings on record: protein: recombinant; tags: N-terminal GST; dsDNA, one strand shown. In short, it runs like this: as §1

The target of assay [5] is ELF4 (Homo sapiens, UniProt Q99607 1-663). The settings on record: protein: recombinant; tags: N-terminal GST; dsDNA, one strand shown. In short, it runs like this:
as §1

The target in assay [6] is T3, ELK4 (Homo sapiens, UniProt P28324-2 1-405).
T3 sequence: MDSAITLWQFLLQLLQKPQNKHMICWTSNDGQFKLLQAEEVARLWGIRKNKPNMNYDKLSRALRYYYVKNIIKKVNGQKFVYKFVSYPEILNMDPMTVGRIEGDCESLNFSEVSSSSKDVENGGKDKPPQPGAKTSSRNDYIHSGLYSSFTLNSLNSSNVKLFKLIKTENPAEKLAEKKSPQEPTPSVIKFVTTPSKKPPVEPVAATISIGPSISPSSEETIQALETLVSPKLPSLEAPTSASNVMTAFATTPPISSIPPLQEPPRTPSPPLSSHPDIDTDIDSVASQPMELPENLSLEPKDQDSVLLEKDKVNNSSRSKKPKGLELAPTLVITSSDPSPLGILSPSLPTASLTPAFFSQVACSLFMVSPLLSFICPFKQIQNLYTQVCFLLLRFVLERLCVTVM
The settings on record: protein: recombinant; tags: N-terminal GST; dsDNA, one strand shown. In short, it runs like this:
as §1

Assay [7] has as its target T4, ETV2 (Homo sapiens, UniProt O00321 1-342).
T4 sequence: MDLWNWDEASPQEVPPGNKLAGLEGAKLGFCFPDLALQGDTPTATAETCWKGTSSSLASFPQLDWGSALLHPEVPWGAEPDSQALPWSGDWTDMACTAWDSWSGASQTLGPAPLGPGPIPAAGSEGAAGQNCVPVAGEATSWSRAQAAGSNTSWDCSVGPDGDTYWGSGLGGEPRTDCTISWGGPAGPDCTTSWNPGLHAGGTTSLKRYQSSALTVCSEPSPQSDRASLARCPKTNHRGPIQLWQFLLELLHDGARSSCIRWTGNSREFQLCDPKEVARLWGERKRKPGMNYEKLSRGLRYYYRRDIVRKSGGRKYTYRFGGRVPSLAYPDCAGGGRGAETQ
The settings on record: protein: recombinant; tags: N-terminal GST; dsDNA, one strand shown. In short, it runs like this:
as §1

Assay [8] concerns the target T5, ELF3 (Homo sapiens, UniProt P78545 1-371).
T5 sequence: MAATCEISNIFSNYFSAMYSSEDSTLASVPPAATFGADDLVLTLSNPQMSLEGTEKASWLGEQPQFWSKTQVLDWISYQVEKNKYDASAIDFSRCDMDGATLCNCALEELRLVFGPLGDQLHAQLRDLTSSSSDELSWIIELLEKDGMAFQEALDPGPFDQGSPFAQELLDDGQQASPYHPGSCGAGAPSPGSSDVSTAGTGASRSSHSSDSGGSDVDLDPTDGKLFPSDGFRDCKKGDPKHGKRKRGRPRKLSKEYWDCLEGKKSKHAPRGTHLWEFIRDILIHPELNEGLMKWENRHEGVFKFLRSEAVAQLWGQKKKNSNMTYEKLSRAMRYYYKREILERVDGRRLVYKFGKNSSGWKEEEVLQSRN
The following applies: protein: recombinant; tags: N-terminal GST; dsDNA, one strand shown. The gist of the method: as §1

The target in assay [9] is CRX (Homo sapiens, UniProt O43186 1-299). The settings on record: protein: recombinant; tags: N-terminal GST; dsDNA, one strand shown. In short, it runs like this: as §1
Chain of CRX (O43186 whole entry): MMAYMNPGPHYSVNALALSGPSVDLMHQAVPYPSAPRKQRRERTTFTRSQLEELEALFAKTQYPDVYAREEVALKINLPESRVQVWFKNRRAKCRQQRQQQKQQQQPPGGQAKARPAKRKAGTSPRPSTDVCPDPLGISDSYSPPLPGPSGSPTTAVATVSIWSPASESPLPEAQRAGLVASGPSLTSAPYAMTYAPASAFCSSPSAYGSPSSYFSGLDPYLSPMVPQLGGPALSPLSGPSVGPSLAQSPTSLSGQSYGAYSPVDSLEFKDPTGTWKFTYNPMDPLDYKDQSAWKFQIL
Assay [10] has as its target ETV1 (Homo sapiens, UniProt P50549 1-477). The settings on record: protein: recombinant; tags: N-terminal GST; dsDNA, one strand shown. In short, it runs like this:
as §1

Assay [11] addresses T6, ERF (Homo sapiens, UniProt P50548 1-548).
T6 sequence: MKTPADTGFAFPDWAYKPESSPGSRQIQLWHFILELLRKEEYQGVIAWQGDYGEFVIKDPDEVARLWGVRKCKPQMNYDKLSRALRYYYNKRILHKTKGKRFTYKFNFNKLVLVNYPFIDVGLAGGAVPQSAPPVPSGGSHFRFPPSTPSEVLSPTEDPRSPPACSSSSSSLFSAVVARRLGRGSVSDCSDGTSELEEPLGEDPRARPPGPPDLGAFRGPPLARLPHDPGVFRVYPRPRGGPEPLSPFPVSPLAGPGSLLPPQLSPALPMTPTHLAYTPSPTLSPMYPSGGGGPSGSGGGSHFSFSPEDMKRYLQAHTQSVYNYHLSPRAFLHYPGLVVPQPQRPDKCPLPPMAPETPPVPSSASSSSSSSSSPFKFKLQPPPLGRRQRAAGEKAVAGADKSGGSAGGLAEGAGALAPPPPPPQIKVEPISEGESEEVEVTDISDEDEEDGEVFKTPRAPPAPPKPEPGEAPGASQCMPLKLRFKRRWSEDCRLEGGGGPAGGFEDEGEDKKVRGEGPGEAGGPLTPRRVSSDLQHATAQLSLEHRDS
The settings on record: protein: recombinant; tags: N-terminal GST; dsDNA, one strand shown. In short, it runs like this:
as §1

Assay [12] addresses T7, ETV3L (Homo sapiens, UniProt Q6ZN32 1-361).
T7 sequence: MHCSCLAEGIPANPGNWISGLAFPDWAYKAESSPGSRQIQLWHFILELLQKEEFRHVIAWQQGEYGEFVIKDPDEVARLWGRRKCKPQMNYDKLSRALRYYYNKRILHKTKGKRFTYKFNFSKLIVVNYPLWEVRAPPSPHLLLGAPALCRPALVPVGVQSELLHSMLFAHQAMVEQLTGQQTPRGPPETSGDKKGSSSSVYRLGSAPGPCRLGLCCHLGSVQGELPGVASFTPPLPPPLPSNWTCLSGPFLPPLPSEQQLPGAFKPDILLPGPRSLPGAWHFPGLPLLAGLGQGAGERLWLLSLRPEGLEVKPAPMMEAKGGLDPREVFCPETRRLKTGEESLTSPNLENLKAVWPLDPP
The following applies: protein: recombinant; tags: N-terminal GST; dsDNA, one strand shown. The gist of the method:
as §1

Assay [13] concerns the target T8, ETS2 (Homo sapiens, UniProt P15036 1-469).
T8 sequence: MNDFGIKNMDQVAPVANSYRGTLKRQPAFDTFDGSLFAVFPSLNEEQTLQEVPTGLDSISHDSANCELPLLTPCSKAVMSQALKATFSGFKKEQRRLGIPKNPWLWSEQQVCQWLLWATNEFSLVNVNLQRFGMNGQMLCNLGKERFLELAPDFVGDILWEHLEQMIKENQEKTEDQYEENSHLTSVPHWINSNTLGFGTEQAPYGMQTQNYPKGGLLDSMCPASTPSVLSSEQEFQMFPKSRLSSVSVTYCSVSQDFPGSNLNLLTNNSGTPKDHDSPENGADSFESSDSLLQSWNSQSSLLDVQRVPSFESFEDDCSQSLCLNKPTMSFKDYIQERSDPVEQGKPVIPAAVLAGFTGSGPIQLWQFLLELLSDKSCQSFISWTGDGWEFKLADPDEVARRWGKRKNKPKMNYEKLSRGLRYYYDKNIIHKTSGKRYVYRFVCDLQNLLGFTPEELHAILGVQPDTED
The settings on record: protein: recombinant; tags: N-terminal GST; dsDNA, one strand shown. The gist of the method: as §1

The target in assay [14] is T9, SPDEF (Homo sapiens, UniProt O95238 1-335).
T9 sequence: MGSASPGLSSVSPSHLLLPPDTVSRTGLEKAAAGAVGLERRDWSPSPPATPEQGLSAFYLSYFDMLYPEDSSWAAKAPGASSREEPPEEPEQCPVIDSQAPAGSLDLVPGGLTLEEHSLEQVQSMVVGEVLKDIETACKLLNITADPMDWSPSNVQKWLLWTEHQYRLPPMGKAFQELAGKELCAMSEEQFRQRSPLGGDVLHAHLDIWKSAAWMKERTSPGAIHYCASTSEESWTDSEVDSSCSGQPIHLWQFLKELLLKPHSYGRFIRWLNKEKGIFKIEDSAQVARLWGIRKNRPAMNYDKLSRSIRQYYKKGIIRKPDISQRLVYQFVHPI
The settings on record: protein: recombinant; tags: N-terminal GST; dsDNA, one strand shown. In short, it runs like this: as §1

Assay [15] concerns the target T10, ETV7 (Homo sapiens, UniProt Q9Y603 1-341).
T10 sequence: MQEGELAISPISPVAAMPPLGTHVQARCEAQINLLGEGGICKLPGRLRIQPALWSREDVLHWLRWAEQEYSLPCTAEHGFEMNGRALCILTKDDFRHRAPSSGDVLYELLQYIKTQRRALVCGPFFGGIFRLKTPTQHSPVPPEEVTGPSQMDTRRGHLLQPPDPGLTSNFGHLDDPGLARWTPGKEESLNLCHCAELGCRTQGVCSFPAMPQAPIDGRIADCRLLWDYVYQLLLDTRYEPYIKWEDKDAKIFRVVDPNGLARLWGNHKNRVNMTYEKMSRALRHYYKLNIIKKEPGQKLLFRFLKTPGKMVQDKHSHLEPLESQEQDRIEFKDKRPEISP
The settings on record: protein: recombinant; tags: N-terminal GST; dsDNA, one strand shown. In short, it runs like this:
as §1

The target of assay [16] is T11, ELF5 (Homo sapiens, UniProt Q9UKW6-2 1-255).
T11 sequence: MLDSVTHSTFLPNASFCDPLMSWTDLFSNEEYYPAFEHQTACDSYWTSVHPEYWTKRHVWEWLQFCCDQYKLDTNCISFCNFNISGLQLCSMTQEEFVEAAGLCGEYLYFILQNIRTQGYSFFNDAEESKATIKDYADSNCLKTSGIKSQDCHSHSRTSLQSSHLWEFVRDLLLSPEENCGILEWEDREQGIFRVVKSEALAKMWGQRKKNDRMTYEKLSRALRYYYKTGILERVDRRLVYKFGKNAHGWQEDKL
The following applies: protein: recombinant; tags: N-terminal GST; dsDNA, one strand shown. In short, it runs like this:
as §1

Assay [17] has as its target T12, ETV3 (Homo sapiens, UniProt P41162-2 1-143).
T12 sequence: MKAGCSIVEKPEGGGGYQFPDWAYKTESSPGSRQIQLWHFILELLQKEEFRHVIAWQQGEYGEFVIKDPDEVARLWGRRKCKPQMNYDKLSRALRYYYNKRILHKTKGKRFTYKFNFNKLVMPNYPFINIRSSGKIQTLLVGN
The settings on record: protein: recombinant; tags: N-terminal GST; dsDNA, one strand shown. The gist of the method: as §1

Assay [18] addresses ETV6 (Homo sapiens, UniProt P41212 1-452). The settings on record: protein: recombinant; tags: N-terminal GST; dsDNA, one strand shown. In short, it runs like this: as §1

Chain of ETV5 (P41161 whole entry): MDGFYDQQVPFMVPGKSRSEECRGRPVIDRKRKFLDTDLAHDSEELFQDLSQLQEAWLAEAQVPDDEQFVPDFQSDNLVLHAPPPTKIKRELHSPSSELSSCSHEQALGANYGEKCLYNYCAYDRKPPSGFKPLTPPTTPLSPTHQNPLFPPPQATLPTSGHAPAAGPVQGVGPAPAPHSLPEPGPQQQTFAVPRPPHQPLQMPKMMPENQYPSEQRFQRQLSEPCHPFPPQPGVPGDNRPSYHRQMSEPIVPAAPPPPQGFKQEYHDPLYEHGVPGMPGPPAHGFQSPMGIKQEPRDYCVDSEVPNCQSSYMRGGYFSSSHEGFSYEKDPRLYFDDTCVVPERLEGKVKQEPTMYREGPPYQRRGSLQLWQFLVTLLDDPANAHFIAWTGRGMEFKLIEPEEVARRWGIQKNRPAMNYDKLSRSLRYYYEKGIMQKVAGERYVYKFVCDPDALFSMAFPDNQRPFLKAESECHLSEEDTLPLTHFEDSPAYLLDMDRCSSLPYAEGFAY
Chain of ETV6 (P41212 whole entry): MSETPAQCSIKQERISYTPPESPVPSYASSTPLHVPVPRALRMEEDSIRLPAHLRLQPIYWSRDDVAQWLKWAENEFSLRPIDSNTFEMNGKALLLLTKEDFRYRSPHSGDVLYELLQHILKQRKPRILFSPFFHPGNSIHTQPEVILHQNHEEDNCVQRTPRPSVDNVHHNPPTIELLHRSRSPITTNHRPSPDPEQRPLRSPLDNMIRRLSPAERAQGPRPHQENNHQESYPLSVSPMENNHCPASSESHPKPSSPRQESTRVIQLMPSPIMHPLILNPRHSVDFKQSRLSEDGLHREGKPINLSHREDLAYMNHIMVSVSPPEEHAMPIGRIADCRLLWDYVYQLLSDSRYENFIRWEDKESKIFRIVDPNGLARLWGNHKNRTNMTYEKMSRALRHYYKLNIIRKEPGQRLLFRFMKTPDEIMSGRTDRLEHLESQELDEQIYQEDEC
Chain of ELF4 (Q99607 whole entry): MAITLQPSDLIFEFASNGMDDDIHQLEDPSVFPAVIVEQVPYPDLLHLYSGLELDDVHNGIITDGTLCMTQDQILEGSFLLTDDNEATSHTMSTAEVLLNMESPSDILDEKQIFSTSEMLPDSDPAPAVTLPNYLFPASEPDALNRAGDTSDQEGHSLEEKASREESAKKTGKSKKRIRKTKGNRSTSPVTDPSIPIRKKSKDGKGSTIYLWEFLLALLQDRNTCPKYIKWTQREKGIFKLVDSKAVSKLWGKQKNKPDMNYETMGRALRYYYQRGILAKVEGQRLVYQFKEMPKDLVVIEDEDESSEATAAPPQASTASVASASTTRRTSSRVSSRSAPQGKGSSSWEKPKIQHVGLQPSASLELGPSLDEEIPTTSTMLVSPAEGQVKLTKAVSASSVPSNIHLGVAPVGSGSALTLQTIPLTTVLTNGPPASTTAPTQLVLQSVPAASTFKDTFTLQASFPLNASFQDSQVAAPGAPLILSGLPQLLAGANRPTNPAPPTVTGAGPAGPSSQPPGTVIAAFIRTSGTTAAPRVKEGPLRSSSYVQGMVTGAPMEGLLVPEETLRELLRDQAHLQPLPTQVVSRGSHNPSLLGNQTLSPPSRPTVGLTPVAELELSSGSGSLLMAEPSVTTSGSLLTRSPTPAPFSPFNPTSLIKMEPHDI
Chain of HSF1 (Q00613 whole entry): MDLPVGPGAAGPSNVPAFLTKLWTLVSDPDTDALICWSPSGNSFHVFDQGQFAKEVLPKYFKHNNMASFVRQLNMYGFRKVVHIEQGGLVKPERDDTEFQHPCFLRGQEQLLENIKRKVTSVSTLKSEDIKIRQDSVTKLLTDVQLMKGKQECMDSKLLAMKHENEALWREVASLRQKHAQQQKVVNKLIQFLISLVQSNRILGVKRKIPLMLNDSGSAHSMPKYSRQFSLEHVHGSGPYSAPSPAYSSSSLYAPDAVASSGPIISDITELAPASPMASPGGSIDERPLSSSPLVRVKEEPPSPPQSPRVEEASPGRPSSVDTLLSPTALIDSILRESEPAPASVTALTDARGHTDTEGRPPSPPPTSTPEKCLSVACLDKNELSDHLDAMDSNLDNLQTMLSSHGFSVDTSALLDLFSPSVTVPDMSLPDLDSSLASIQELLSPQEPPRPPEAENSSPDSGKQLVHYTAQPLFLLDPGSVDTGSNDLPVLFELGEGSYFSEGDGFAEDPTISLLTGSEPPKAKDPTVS
Chain of ETV1 (P50549 whole entry): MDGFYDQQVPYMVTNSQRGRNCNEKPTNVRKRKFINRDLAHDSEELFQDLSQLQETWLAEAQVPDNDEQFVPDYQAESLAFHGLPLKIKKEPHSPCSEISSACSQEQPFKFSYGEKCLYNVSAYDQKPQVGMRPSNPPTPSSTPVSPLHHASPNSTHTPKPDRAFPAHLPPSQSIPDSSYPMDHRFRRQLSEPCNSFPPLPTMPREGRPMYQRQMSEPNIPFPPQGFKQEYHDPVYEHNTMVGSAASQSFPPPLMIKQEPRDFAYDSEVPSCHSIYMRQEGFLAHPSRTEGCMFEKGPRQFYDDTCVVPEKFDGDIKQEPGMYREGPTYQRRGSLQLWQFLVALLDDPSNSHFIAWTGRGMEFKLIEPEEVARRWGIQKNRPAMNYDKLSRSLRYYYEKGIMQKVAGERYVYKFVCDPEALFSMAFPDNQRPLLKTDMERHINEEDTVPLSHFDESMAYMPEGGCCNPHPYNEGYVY

Take CCCTTA: the binding signal in assay [1] was 1.24 fold enrichment (6-mer frequency, TF over GST control); in [2], 1.28 fold enrichment (6-mer frequency, TF over GST control); in assay [3], 1.28 fold enrichment (6-mer frequency, TF over GST control); in [4], 1.31 fold enrichment (6-mer frequency, TF over GST control); in [5] it was 1.39 fold enrichment (6-mer frequency, TF over GST control); in assay [6], 1.21 fold enrichment (6-mer frequency, TF over GST control). Also, the binding signal in assay [7] was 1.41 fold enrichment (6-mer frequency, TF over GST control); in assay [8], 1.29 fold enrichment (6-mer frequency, TF over GST control); in assay [9], 1.59 fold enrichment (6-mer frequency, TF over GST control); in [10] it was 1.21 fold enrichment (6-mer frequency, TF over GST control); in assay [11], 1.32 fold enrichment (6-mer frequency, TF over GST control); in assay [12] it was 1.41 fold enrichment (6-mer frequency, TF over GST control). The binding signal in assay [13] was 1.34 fold enrichment (6-mer frequency, TF over GST control); in assay [14] it was 1.38 fold enrichment (6-mer frequency, TF over GST control); in assay [15], 1.23 fold enrichment (6-mer frequency, TF over GST control); in assay [16], 1.2 fold enrichment (6-mer frequency, TF over GST control); in assay [17], 1.39 fold enrichment (6-mer frequency, TF over GST control); in [18], 1.24 fold enrichment (6-mer frequency, TF over GST control).
